Laboratory results: the supplement of paper PMC3334620
The full ranking holds about 33,000 sequences; the median of “E-score (-0.5 to 0.5)” is about -0.013, and the highest 2% start at about 0.3. Shown is part of a subset that was picked to be rich in the highest values.

What follows are sequences tested against T1, Msn1 (UniProt P22148) (assay: PBM E-score (8-mer binding enrichment) (E-score (-0.5 to 0.5)); higher = stronger / more preferred TF binding). Conditions: protein concentration: 200 nM; construct: GST-full length.
T1 sequence: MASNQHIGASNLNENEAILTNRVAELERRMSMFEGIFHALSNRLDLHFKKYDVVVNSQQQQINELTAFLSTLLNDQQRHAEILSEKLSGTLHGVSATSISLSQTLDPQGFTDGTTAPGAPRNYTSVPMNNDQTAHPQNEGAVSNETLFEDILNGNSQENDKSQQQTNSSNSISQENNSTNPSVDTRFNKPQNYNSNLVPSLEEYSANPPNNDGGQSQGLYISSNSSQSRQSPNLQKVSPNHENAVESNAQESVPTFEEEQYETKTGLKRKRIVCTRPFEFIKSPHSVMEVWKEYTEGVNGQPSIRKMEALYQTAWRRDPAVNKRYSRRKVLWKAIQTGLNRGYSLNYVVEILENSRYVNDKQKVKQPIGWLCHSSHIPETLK
Procedure, shortened: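 Each ungapped eight-base word and its reverse complement, pooled, received an E-score from the Universal PBM Analysis Suite. Underlying scans, normalised with masliner, recorded fluorescent anti-GST bound to GST-tagged yeast transcription factors. These were applied at about 100-200 nM to universal all-10-mer Agilent arrays double-stranded by primer extension.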

Sequence | PBM E-score
TCAACGGA | -0.0103
GGTGGAGA | -0.396
CGTGGAAA | 0.0488
TCTTGTCA | 0.238
AGCTTGAT | -0.0595
TTCCAAAA | 0.192
GCGCCTAA | 0.129
CCGTGTCA | 0.121
AAAAGTAA | 0.25
GCGATCAA | -0.0507
CACAATCC | 0.119
GTTGTCAA | 0.0641
GAAGGACA | 0.471
CGTAAGGA | -0.0491
GAGGGTAA | -0.114
GCAAATAC | 0.0266
AGACATGA | 0.226
ACAAAAGA | 0.27
ATTCGAAA | 0.0661
AGGGGCAG | -0.13
AGAAGCTA | -0.135
GACACACC | 0.235
AGAGTAAA | -0.0814
ATGTCTGA | 0.425

Sequence | PBM E-score
GTTGAATA | 0.0705
CAATGTGG | 0.111
AAGTCCTA | 0.409
CAAATTTG | 0.32
GTCCAAAA | 0.318
AACAGCGG | -0.0502
AATCGATG | 0.144
GACATAAC | 0.396
ATGTCAGG | 0.158
GTGAGAGA | -0.0903
CTATGACA | 0.375
GTACATAA | 0.306
GCTATGAA | -0.00947
CAAACGAG | 0.099
AACTTGTG | 0.132
GATCCGGA | 0.0679
CGCCTCTA | -0.0484
CAATGTCA | 0.262
CACTAGCA | -0.0794
AGGTACAG | 0.00868
AAAATTGT | 0.357
CGCAATAA | 0.212
CTAACTTA | 0.227
GCACAAGA | -0.0415

Sequence | PBM E-score
ATCCAGGA | -0.015
ATTGTGTG | -0.0187
CATGTATA | 0.141
CGAGACAA | 0.365
CGATGTAC | 0.169
ATATCCTG | 0.0176
AATGACAA | 0.29
TATTGTCA | 0.282
GACGGAAA | 0.106
GGAGACAA | 0.32
ACTAAAAC | 0.14
CACTAATA | 0.0713
ACAACGGG | 0.161
AACTTGTC | 0.391
AGTAGGGG | -0.202
GGTACAAA | 0.456
GTCCGGAC | 0.406
AAGTCTAG | -0.107
CGGACATA | 0.469
CGGGGCCA | -0.157
ACGGACGA | 0.0949
GACGGACC | -0.0404
CGATTTGA | -0.163
GACAGGAC | 0.17

Sequence | PBM E-score
CCAGCAAA | 0.06
AGAGGCAA | -0.0984
GGTTTGTA | 0.0228
CATTGGGG | -0.125
CGCCGGCG | 0.204
GGTCTAAA | -0.0883
CAGGACAG | 0.259
CTTGTCTC | 0.319
CGGAGGAC | 0.0943
ATGTCGTA | 0.395
ACAAAAGC | 0.364
GAAATGTC | 0.487
AATGAGAG | -0.161
GGGTCCGA | -0.115
GCCGACAA | 0.117
ATTGTCTA | 0.391
AACAATCC | 0.136
AACTTGGC | -0.0461
GTCTTGGA | 0.0469
AAAAAATG | 0.287
CGATGAGC | -0.17
GTAAGCTA | 0.0896
GCGATGAC | 0.0728
CGTACATA | 0.296

Sequence | PBM E-score
ATGTCTAC | 0.313
TATAATCA | 0.169
ACGTGACA | 0.27
CGCTATAC | -0.194
GATCCTTA | -0.107
AAGCTGCG | 0.00828
AGCTCCTC | -0.315
GAGCCGCC | -0.217
ATGAGACA | 0.358
AAGACAAA | 0.45
CTGGTACC | -0.121
GTGACAGA | 0.161
ATTGAACA | 0.124
CTGTCTGA | 0.0827
GTCGATGA | -0.0803
CTGTGACA | 0.316
AGAGCTCT | -0.265
AACAAATC | 0.0327
CCACCACA | -0.214
TGGACACA | 0.427
ATGTCGTG | 0.337
GGGTTAGA | -0.178
AATGACAC | 0.213
ACGTGTCC | 0.455

Sequence | PBM E-score
CACATATA | 0.0314
AGGACACA | 0.472
TGAGAGAA | 0.00621
GTTAGACA | 0.33
CGCGGTGC | -0.123
ATAAAATC | 0.0924
ATGACACC | 0.0663
AACTGCCC | -0.105
TATGGAGA | 0.0848
CACACATA | 0.0356
CTCACCCA | -0.0776
GGGTGTCA | -0.0869
GAGACACA | 0.272
CACATTCC | 0.0503
CATTGTCA | 0.158
AATAGACA | 0.259
CATGGACG | 0.137
CACCAGAC | 0.00954
ACGACAAG | 0.0652
ACACTGTC | 0.165
AATAGCTG | -0.128
GGACATCC | 0.475
CTGTCTAC | -0.0627
CCAAATGC | -0.0167

Sequence | PBM E-score
ATCCGAAT | 0.309
ATTAAAAA | 0.327
CGTCTTAA | 0.0585
CATTTGTC | 0.485
CTCCTACA | -0.187
CACCCGTA | -0.0199
GATGTCCC | 0.462
ACCGATGC | -0.136
CCTTGCGA | 0.028
GTAGCGCA | -0.107
CATACTCA | 0.0936
CCTTGCCG | -0.0395
TGCGGAAA | 0.0764
AAACCTTC | -0.288
CTCCGGAA | 0.0926
AGTTCTCC | -0.205
GCCGGACC | -0.0867
CTAAGACA | 0.302
AGGGGGCC | -0.412
ACAAGAGG | -0.011
TGTGACAA | 0.377
TCGACGAA | 0.118
ATTCCTCG | 0.0159
